Compound activity: PubChem, University of Kansas High Throughput Screening Laboratory
Rows were chosen to be rich in hits. Some 3.6% of all compounds tested hit in one or more screens of this group.
mHTT CaM bind – disrupts binding of mutant huntingtin to calmodulin | AlphaScreen His-mHTT/GST-CaM binding, luminescence | inhibition, % at 15 µM | P42858 | actives 3.6% (n = 190,000)
Pf apPOL block – Pf-apPOL DNA polymerase inhibition; Recombinant Pf-apPOL, molecular beacon fluorescence, 1.5 h; inhibition, % at 10 µM; actives 0.25% (n = 210,000); AID 1794808
Numbers stand for hits; . = inactive; / = no result shown; ! = not active in a repeat. Rule as the data show it: active = inhibition above about 50%; inactive = the rest.

SMILES	mHTT CaM bind	Pf apPOL block
O=C(O)c1ccc(NS(=O)(=O)c2cc(Cl)c(Cl)cc2Cl)cc1	.	.
COc1ccc(NC(=O)CSc2ncccn2)cc1	.	.
Cc1cccc(-n2nc3c(c2NC(=O)Cc2ccccc2)CSC3)c1	.	.
O=c1c2c(-c3ccccc3)csc2nc2c3ccccc3c(NCc3ccco3)nn12	100	.
Cc1ccc(O)c(NS(=O)(=O)c2cccc3nsnc23)c1	.	.
CCOc1ccc(C(=O)N2CCc3c(c(C(=O)NCc4ccccc4)nn3C)C2)cc1	.	.
COc1ccc(-c2c3c(=O)n(C)c(=O)n(C)c3cn2-c2ccc(C)cc2C)cc1	.	.
Cn1cc2c3c(cccc31)CN(C(=O)C1CCCC1)CC2	.	.
COc1cccc(C(=O)N2CCc3c(c(C(=O)NCc4ccc(Cl)cc4)nn3C)C2)c1	90	.
O=S(=O)(Nc1ccc(Cn2cncn2)cc1)c1cccc(Cl)c1	.	.
COc1ccc(NC(=O)c2c(NCc3ccccn3)sc3c2CCC(C)C3)c(OC)c1 (configuration not stated)	.	.
COc1ccccc1N(CC(=O)N1CCN(c2ccccc2)CC1)S(C)(=O)=O	.	.
O=C(Nc1cc(F)ccc1F)C1CCN(c2ncnc3c2nc2n3CCCCC2)CC1	.	.
Cc1ccc(C(=O)C[n+]2cc(Br)cc3ccccc32)cc1	.	.
CC(=O)c1cc(F)c(N2CCN(C(=O)c3cccc(F)c3F)CC2)cc1C	.	.
Cc1cc(C)c(NC(=O)CN2CCC(c3nc(-c4cccc(F)c4)no3)CC2)c(C)c1	.	.
COc1ccc(S(=O)(=O)N(CC(=O)N2CCCCC2)c2ccc(C)cc2)cc1	.	.
CCn1cc(-c2nc(C(=O)N3CCN(c4ccccc4)CC3)cs2)c2cccnc21	100	.
O=C1c2ccccc2-c2onc3c(Br)cc(Br)c1c23	.	.
COc1ccc(-n2c(C)cc(CN)c2C)cc1	64	.
c1ccc(-c2csc(NCc3ccco3)n2)nc1	98.6	.
C=C1CCN([C@@H](CC(C)C)C(=O)N2CCOCC2)S(=O)(=O)c2ccccc21	.	.
CC(C)CC(C(=O)Nc1cccc(C(F)(F)F)c1)N1C(=O)c2ccccc2C1=O (configuration not stated)	57.0	.
Cc1ccc2[nH]c3c(c2c1)CN(C)CC3	.	.
CCOC(=O)Oc1cc2sc(=O)oc2cc1Br	.	.
SMILES	mHTT CaM bind	Pf apPOL block
O=C(c1ccccc1)c1cc(F)c(N2CCOCC2)cc1Cl	.	.
C=CCN1C(=O)C(O)=C(C(C)=O)C1c1ccc([N+](=O)[O-])cc1 (configuration not stated)	.	.
CCN(CC)c1ccc(C(NC(=O)C(C)C)c2ccc3cccnc3c2O)cc1 (configuration not stated)	100.0	.
Cc1cccc(-c2nc(COc3ccc4c(c3)OCO4)no2)c1	.	.
COc1cccc(NC(=O)c2ccc(OC)c(OC)c2)c1	.	.
O=C(NCCc1c[nH]c2ccccc12)c1cc2nc(-c3cccs3)cc(C(F)(F)Cl)n2n1	82	.
CC(C)CNC(=O)c1sc2ncccc2c1-n1cccc1	.	.
O=S(=O)(NC1CCCCCC1)c1ccc2nc(-c3ccccc3)[nH]c2c1	.	.
COc1ccc(C2=NN3C(C2)c2cc(OC)ccc2OC32CCCCC2)cc1 (configuration not stated)	60	.
Clc1ccc(-c2csc(Nc3ccc(Oc4ccccc4)cc3)n2)cc1	52	.
O=C(Nc1ccccc1C(=O)Nc1cccnc1)c1ccccc1	.	51!
Cc1ccc(/C=C(/C#N)C(N)=S)s1	.	/
Cc1ccc([N+](=O)[O-])cc1NS(=O)(=O)c1cc(C(=O)O)ccc1Br	.	.
O=S(=O)(NCc1cccnc1)c1ccc2[nH]c3c(c2c1)CCCC3	.	.
CC(=O)Nc1ccc2c(c1)CCCC2=O	/	.
Cc1ccc(C2CC(c3ccc(C)cc3C)=NN2C(=O)CN2CCOCC2)cc1 (configuration not stated)	76	.
CCOC(=O)C1CCCCN1S(=O)(=O)c1ccc2[nH]c3c(c2c1)CCCC3 (configuration not stated)	62	.
CCCC(=O)N1CCN(c2nc(C(C)C)c3c(c2C#N)CC(C)(C)OC3)CC1	.	89
COc1cc(OC)c2c(-c3ccccc3)cc(=O)oc2c1C(CCN1CCCC1)c1ccc2c(c1)OCO2 (configuration not stated)	100.2	.
O=C(CSc1cn(Cc2ccc(Cl)cc2)c2ccccc12)Nc1ccc2c(c1)OCO2	64	.
Cc1ccc(/C=C(\C#N)c2[nH]nc(N)c2C#N)cc1	.	.
O=C1C(=O)N(c2nccs2)C(c2ccccc2[N+](=O)[O-])C1=C(O)c1ccccc1 (configuration not stated)	.	.
